Experimental data taken from PubChem BioAssay (NCATS).
Inconclusive results are not listed. Entries that show only a call come without a potency. Active and inactive are the calls of the source. Unless noted, the call rests on the fitted dose curve; in most records, active means well fitted curve in the direction sought with a large enough effect; inconclusive means small, poorly fitted or top-dose-only effect, or another doubt; inactive means no such curve, though single readings can be large; an effect the other way counts as inactive or inconclusive.

Tests used:
[1] = target: Mitogen-activated protein kinase 10 (Mus musculus) (UniProt Q61831); test: JNK3 AlphaScreen Assay (AID 530; active means well fitted curve in either direction with a large enough effect, not every such curve was filed as active;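 further: kinase came from lysate of stimulated human HepG2 cells; signal reports phosphorylation of biotinylated GST-cJun 1-79 at Ser73 with 10 µM ATP; series mostly up to about 57 µM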)
How it was run: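 JNK3 came from HepG2 lysates pre-activated with IL-1beta and TNF-alpha and phosphorylated biotinylated GST-cJun (1-79) at 10 uM ATP, pH 7.6, room temperature. Compounds were titrated. AlphaScreen signal used anti-phospho-cJun (Ser73) antibody.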

[2] = target: Cytochrome P450 3A4 (Homo sapiens) (UniProt P08684); test: qHTS Assay for Inhibitors and Substrates of Cytochrome P450 3A4 (AID 884); further: nearly all actives have a fitted effect of over 50% in size; further: potency means the concentration at half of the fitted maximal effect
Cytochrome P450 3A4 (Homo sapiens), sequence (P08684 whole entry, looked up): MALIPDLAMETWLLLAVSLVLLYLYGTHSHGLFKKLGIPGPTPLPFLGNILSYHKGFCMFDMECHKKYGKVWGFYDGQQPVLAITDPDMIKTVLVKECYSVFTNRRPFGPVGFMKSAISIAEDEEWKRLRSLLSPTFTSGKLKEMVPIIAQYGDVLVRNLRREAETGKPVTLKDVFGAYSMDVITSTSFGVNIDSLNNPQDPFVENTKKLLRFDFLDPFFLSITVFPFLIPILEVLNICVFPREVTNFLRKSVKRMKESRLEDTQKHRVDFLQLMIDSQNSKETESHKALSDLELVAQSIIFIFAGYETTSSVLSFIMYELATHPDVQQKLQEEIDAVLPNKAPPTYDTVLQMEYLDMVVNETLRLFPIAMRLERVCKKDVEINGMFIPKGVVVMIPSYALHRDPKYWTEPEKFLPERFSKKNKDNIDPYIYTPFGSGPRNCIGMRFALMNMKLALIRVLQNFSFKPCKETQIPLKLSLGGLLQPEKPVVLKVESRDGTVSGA
How it was run: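 20 nM human CYP3A4 with 25 uM Luciferin-PPXE (at KM) in 200 mM KPO4, preincubated 10 min with compound; NADPH regeneration started a 60 min RT reaction. Luciferin detected by luminescence, normalized to 57 uM ketoconazole as full inhibition.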

[3] = target: Cytochrome P450 3A4 (Homo sapiens) (UniProt P08684); test: qHTS Assay for Activators of Cytochrome P450 3A4 (AID 885); further: nearly all actives have a fitted effect of over 65% in size; further: potency means the concentration at half of the fitted maximal effect
How it was run: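 Quantitative HTS format: compounds preincubated with 20nM human CYP3A4 and Luciferin-PPXE substrate at KM, reaction started by NADPH regeneration, stopped after 60 min, luciferase luminescence read 20 min later.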

[4] = target: Calcium and integrin-binding protein 1 (Homo sapiens) (UniProt Q99828); test: Primary qHTS for Identification of Calcium Integrin Binding Protein 1 (CIB1) Competitor (AID 1508620);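 further: GST tagged CIB1 binding a fluorescein labelled alphaIIb integrin peptide tracer; top concentration of the series differs between compounds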
Calcium and integrin-binding protein 1 (Homo sapiens), sequence (Q99828 whole entry, looked up): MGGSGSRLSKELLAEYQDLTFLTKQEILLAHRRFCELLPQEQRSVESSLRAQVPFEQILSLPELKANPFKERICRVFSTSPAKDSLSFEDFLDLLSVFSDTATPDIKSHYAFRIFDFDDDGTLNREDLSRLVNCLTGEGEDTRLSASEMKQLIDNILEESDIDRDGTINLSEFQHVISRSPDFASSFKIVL
How it was run: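 Fluorescence polarization competition: CIB1-GST (1 uM final) preincubated with compound 15 min at room temperature, then FITC-labeled alphaIIb peptide (100 nM final) added for another 15 min. Polarization read at Ex 480/Em 540.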

| Compound | outcome [1] | Potency [2] | Potency [3] | Potency [4] |
| --- | --- | --- | --- | --- |
| Cc1nc(NCc2ccccc2)c2nc(-c3ccccc3)n(CC(C)(C)CN(C)C)c2n1 | inactive | 3.98 µM (active) | inactive | inactive |
| CCCn1c(C)nc2c(N3CCC(N(C)C)C3)nc(C)nc21 (stereo unspecified) | inactive | inactive | – | inactive |
| CCCn1c(C)nc2c(NCC(C)(C)CN(C)C)nc(C)nc21 | inactive | inactive | – | inactive |
| CCCn1c(C)nc2c(N3CCCN(Cc4ccccc4)CC3)nc(C)nc21 | inactive | 7.94 µM (active) | inactive | inactive |
| CCN(CC)CCCCn1c(-c2ccccc2)nc2c(Nc3ccccc3)nc(C)nc21 | inactive | inactive | – | inactive |
| CCCCNc1nc(C)nc2c1nc(-c1ccccc1)n2CC1CCCN1CC (stereo unspecified) | inactive | 3.98 µM (active) | inactive | inactive |
| CCN(CC)CCCCn1c(-c2ccccc2)nc2c(NCCOC)nc(C)nc21 | inactive | inactive | – | inactive |
| CCCCNc1nc(C)nc2c1nc(-c1ccccc1)n2CCCN1CCCCC1C (stereo unspecified) | inactive | 6.31 µM (active) | inactive | inactive |
| Cc1nc(N2CCOCC2)c2nc(-c3ccccc3)n(CCCN(C)C)c2n1 | inactive | inactive | – | inactive |
| CCN1CCCC1Cn1c(-c2ccccc2)nc2c(NC3CCCCC3)nc(C)nc21 (stereo unspecified) | inactive | 12.6 µM (active) | inactive | inactive |
| CCN(CC)CCn1c(-c2ccccc2)nc2c(N3CCOCC3)nc(C)nc21 | inactive | inactive | – | inactive |
| CCCn1c(C)nc2c(NC(C)CN(C)C)nc(C)nc21 (stereo unspecified) | inactive | inactive | – | inactive |
| CCCn1c(C)nc2c(NCCN3CCCC3)nc(C)nc21 | inactive | inactive | 15.8 µM (active) | inactive |
| Cc1nc(NCc2ccccc2)c2nc(-c3ccccc3)n(C3CCN(Cc4ccccc4)C3)c2n1 (stereo unspecified) | inactive | 3.98 µM (active) | inactive | inactive |
| CCCn1c(C)nc2c(N(C)CCN(C)C)nc(C)nc21 | inactive | inactive | – | inactive |
| CCCn1c(C)nc2c(NCCCN(CCO)CCO)nc(C)nc21 | inactive | inactive | – | inactive |
| Cc1nc(N2CCOCC2)c2nc(-c3ccccc3)n(CC3CCN(C)CC3)c2n1 | inactive | inactive | – | inactive |
| Cc1nc(N2CCOCC2)c2nc(-c3ccccc3)n(CCN(C)C)c2n1 | inactive | inactive | – | inactive |
| CCCn1c(-c2ccc(F)cc2)nc2c(N3CCN(CCC(=O)OCC)CC3)nc(C)nc21 | inactive | 12.6 µM (active) | inactive | inactive |

| Compound | outcome [1] | Potency [2] | Potency [3] | Potency [4] |
| --- | --- | --- | --- | --- |
| Cc1nc(NC2CCCCC2)c2nc(-c3ccccc3)n(CCN3CCCCC3)c2n1 | inactive | 7.94 µM (active) | inactive | inactive |
| CCCn1c(-c2ccc(F)cc2)nc2c(N3CCCN(Cc4ccccc4)CC3)nc(C)nc21 | inactive | 3.16 µM (active) | inactive | inactive |
| Cc1nc(NCc2ccccc2)c2nc(-c3ccccc3)n(CCN3CCCC3)c2n1 | inactive | 10 µM (active) | inactive | inactive |
| CCCn1c(-c2ccc(F)cc2)nc2c(NC(C)CCCN(CC)CC)nc(C)nc21 (stereo unspecified) | inactive | 10 µM (active) | inactive | inactive |
| Cc1nc(NCc2ccccc2)c2nc(-c3ccccc3)n(CC3CCN(C)CC3)c2n1 | inactive | inactive | – | inactive |
| CCN(CC)CCCCn1c(-c2ccccc2)nc2c(NCc3ccccc3)nc(C)nc21 | inactive | 7.94 µM (active) | inactive | inactive |
| CCN(CC)CCCC(C)n1c(-c2ccccc2)nc2c(NCCO)nc(C)nc21 (stereo unspecified) | inactive | inactive | – | inactive |
| CCCn1c(C)nc2c(NC3CCN(Cc4ccccc4)CC3)nc(C)nc21 | inactive | inactive | – | inactive |
| CCCn1c(C)nc2c(NCCCN3CCCCC3C)nc(C)nc21 (stereo unspecified) | inactive | inactive | – | inactive |
| CCCn1c(C)nc2c(NCCCCN3CCCC3)nc(C)nc21 | inactive | inactive | – | inactive |
| Cc1nc(NCc2ccccc2)c2nc(-c3ccccc3)n(CCCN(C)C)c2n1 | inactive | 12.6 µM (active) | inactive | inactive |
| CCCn1c(-c2ccc(F)cc2)nc2c(NCCCN(C)C)nc(C)nc21 | inactive | inactive | – | inactive |
| Cc1nc(NCCO)c2nc(-c3ccccc3)n(CC3CCN(C)CC3)c2n1 | inactive | inactive | – | inactive |
| CCCCNc1nc(C)nc2c1nc(-c1ccccc1)n2CCN1CCCCC1 | inactive | 3.16 µM (active) | inactive | inactive |
| Cc1nc(NCc2ccccc2)c2nc(-c3ccccc3)n(CCN3CCCCC3)c2n1 | inactive | 2.51 µM (active) | inactive | inactive |
| CCCn1c(-c2ccc(F)cc2)nc2c(NCCCCN(CC)CC)nc(C)nc21 | inactive | 10 µM (active) | inactive | inactive |
| CCCn1c(C)nc2c(NCCN(C)C)nc(C)nc21 | inactive | inactive | – | inactive |
| Cc1nc(N2CCOCC2)c2nc(-c3ccccc3)n(CCN3CCCC3)c2n1 | inactive | – | inactive | inactive |
| Cc1nc(N2CCOCC2)c2nc(-c3ccccc3)n(CCN3CCCCC3)c2n1 | inactive | 2.51 µM (active) | inactive | inactive |

| Compound | outcome [1] | Potency [2] | Potency [3] | Potency [4] |
| --- | --- | --- | --- | --- |
| CCN1CCCC1Cn1c(-c2ccccc2)nc2c(N(CCOC)CCOC)nc(C)nc21 (stereo unspecified) | inactive | 15.8 µM (active) | inactive | inactive |
| COCCNc1nc(C)nc2c1nc(-c1ccccc1)n2CCN1CCCCC1 | inactive | 10 µM (active) | inactive | inactive |
| COCCNc1nc(C)nc2c1nc(-c1ccccc1)n2C1CCN(Cc2ccccc2)C1 (stereo unspecified) | inactive | 12.6 µM (active) | inactive | inactive |
| CCCn1c(-c2ccc(F)cc2)nc2c(NCCN3CCOCC3)nc(C)nc21 | inactive | 7.94 µM (active) | inactive | inactive |
| CCN(CC)CCCC(C)n1c(-c2ccccc2)nc2c(NC3CCCCC3)nc(C)nc21 (stereo unspecified) | inactive | 12.6 µM (active) | inactive | inactive |
| COCCNc1nc(C)nc2c1nc(-c1ccccc1)n2CCN1CCCC1 | inactive | – | inactive | inactive |
| Cc1nc(NCc2ccccc2)c2nc(-c3ccccc3)n(CCN(C)C)c2n1 | inactive | – | inactive | inactive |
| COCCNc1nc(C)nc2c1nc(-c1ccccc1)n2CCCN1CCCCC1C (stereo unspecified) | inactive | – | inactive | inactive |
| CCCn1c(-c2ccc(F)cc2)nc2c(NC3CC4CCC(C3)N4C)nc(C)nc21 (stereo unspecified) | inactive | – | inactive | inactive |
| Cc1nc(NC2CCCCC2)c2nc(-c3ccccc3)n(CCN3CCCC3)c2n1 | inactive | – | inactive | inactive |
| CCN1CCCC1Cn1c(-c2ccccc2)nc2c(NCCOC)nc(C)nc21 (stereo unspecified) | inactive | 20 µM (active) | inactive | inactive |
| CCCn1c(-c2ccc(F)cc2)nc2c(NCC(C)(C)CN(C)C)nc(C)nc21 | inactive | 15.8 µM (active) | inactive | inactive |
| CCCCNc1nc(C)nc2c1nc(-c1ccccc1)n2C(C)CCCN(CC)CC (stereo unspecified) | inactive | 10 µM (active) | inactive | inactive |
| CCCn1c(C)nc2c(N(CCN(C)C)Cc3ccccc3)nc(C)nc21 | inactive | – | inactive | inactive |
| COCCN(CCOC)c1nc(C)nc2c1nc(-c1ccccc1)n2CCCN1CCCCC1C (stereo unspecified) | inactive | 12.6 µM (active) | inactive | inactive |
| CCCn1c(C)nc2c(NC3CCCCC3)nc(C)nc21 | inactive | – | inactive | inactive |
| CCCn1c(-c2ccc(F)cc2)nc2c(NCCN3CCSCC3)nc(C)nc21 | inactive | 20 µM (active) | inactive | inactive |
| CCCn1c(-c2ccc(F)cc2)nc2c(NCCCN3CCCCC3C)nc(C)nc21 (stereo unspecified) | inactive | 10 µM (active) | inactive | inactive |
| CCN(CC)CCn1c(-c2ccccc2)nc2c(NCc3ccccc3)nc(C)nc21 | inactive | 12.6 µM (active) | inactive | inactive |
